Measured values taken from PubChem BioAssay (NCI).
This is part of a sample that, as a whole, favours compounds with a hit. Of some 79,000 tested, about 15% had one in any assay. Unmarked numbers belong to inactive results. Active and inactive are the calls of the source. No stated cut-off is given here; in the data, active means growth inhibition above about 70%; inactive means the rest.

Columns and labels:
[1] = NCI Yeast Anticancer Drug Screen. Data for the rad52 strain (AID 147);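 further: 0% = growth of vehicle-treated control cultures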; settings: S. cerevisiae rad52 mutant growth inhibition, stronger effect = higher value
Outline: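 The repair-mutant yeast strain was incubated with compounds, then growth was read and inhibition derived relative to vehicle.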

[2] = NCI Yeast Anticancer Drug Screen. Data for the wt1 strain (AID 149);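 further: 0% = growth of vehicle-treated wt1 cultures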; settings: S. cerevisiae wt1 strain (SPY 50644) growth inhibition, stronger effect = higher value
Outline: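 Yeast wt1 strain exposed to compounds; growth inhibition measured relative to vehicle-treated controls.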

[3] = NCI Yeast Anticancer Drug Screen. Data for the rad50EPP+ strain (AID 151);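 further: 0% = growth of vehicle-treated control cultures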; settings: S. cerevisiae rad50 mutant strain, stronger effect = higher value
Outline: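 Vehicle-normalised growth inhibition; rad50EPP+ yeast strain, altered in DNA damage repair, compound-treated.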

[4] = NCI Yeast Anticancer Drug Screen. Data for the mgt1 strain (AID 153); settings: S. cerevisiae mgt1 mutant growth inhibition, stronger effect = higher value
Outline: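 Vehicle-normalized growth inhibition is determined in mgt1 yeast, a strain selected for a defined alteration in DNA repair or cell cycle control.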

[5] = NCI Yeast Anticancer Drug Screen. Data for the rad50 strain (AID 155);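 further: 0% = growth of vehicle-only cultures of the same strain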; settings: S. cerevisiae rad50 strain growth inhibition, stronger effect = higher value
Outline: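 Yeast carrying a defined DNA repair defect were exposed to test compounds, and growth was compared with vehicle-treated controls to give percent inhibition.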

[6] = NCI Yeast Anticancer Drug Screen. Data for the mec2-1 strain (AID 157); settings: S. cerevisiae mec2-1 strain, stronger effect = higher value
Outline: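 Mutant yeast (mec2-1) grown with compound; growth inhibition relative to vehicle control reported.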

[7] = NCI Yeast Anticancer Drug Screen. Data for the rad14 strain (AID 159);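 further: 0% = growth of vehicle-treated control cultures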; settings: S. cerevisiae rad14 strain growth inhibition, stronger effect = higher value
Outline: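 Yeast cells carrying a defined DNA-repair defect were exposed to compounds, and growth inhibition was calculated relative to vehicle-treated control cultures.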

[8] = NCI Yeast Anticancer Drug Screen. Data for the sgs1 mgt1 strain (AID 161);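 further: 0% = growth of cultures given vehicle only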; settings: S. cerevisiae sgs1 mgt1 strain, stronger effect = higher value
Outline: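 Compounds are added to genetically altered yeast, and growth is compared with cultures given vehicle alone to give percent inhibition.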

[9] = NCI Yeast Anticancer Drug Screen. Data for the CLN2oe strain (AID 163);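 further: 0% = growth of vehicle-only control cultures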; settings: S. cerevisiae CLN2oe strain, stronger effect = higher value
Outline: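 Compounds are applied to yeast harbouring a defined cell-cycle control change; reduced growth compared with vehicle-treated controls gives the value.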

[10] = NCI Yeast Anticancer Drug Screen. Data for the cln2 rad14 strain (AID 165);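 further: 0% = growth equal to vehicle treated cultures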; settings: S. cerevisiae cln2 rad14 strain, stronger effect = higher value
Outline: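 Readout is yeast growth inhibition versus vehicle-treated controls, using a strain with cln2 and rad14 alterations exposed to compound.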

[11] = NCI Yeast Anticancer Drug Screen. Data for the bub3 strain (AID 167); settings: S. cerevisiae bub3 mutant strain, stronger effect = higher value
Outline: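 Compounds were applied to a genetically altered yeast strain carrying a cell-cycle control defect. Growth inhibition was scored against vehicle-treated controls.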

[12] = NCI Yeast Anticancer Drug Screen. Data for the wt2 strain (AID 169);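 further: 0% = growth of vehicle-treated yeast cultures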; settings: S. cerevisiae wt2 strain growth inhibition, stronger effect = higher value
Outline: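 Against vehicle-treated controls, the growth of yeast exposed to each compound was compared, and the inhibition was recorded.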

[13] = NCI Yeast Anticancer Drug Screen. Data for the mlh1 strain (AID 171);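 further: 0% = growth of vehicle-treated control cultures of the same strain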; settings: S. cerevisiae mlh1 strain growth inhibition, stronger effect = higher value
Outline: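 Measured: yeast growth. Reference: vehicle-treated controls. Organism: strain with a defined alteration affecting DNA damage repair or cell cycle control, treated with compound.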

[14] = NCI Yeast Anticancer Drug Screen. Data for the sgs1 strain (AID 173);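 further: 0% = growth of vehicle-only control cultures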; settings: S. cerevisiae sgs1 mutant, stronger effect = higher value
Outline: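 Each compound was added to cultures of the altered yeast strain. Growth was recorded, and inhibition was derived by comparison with vehicle controls.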

[15] = NCI Yeast Anticancer Drug Screen. Data for the mlh1 rad18 strain (AID 175); settings: S. cerevisiae mlh1 rad18 strain growth inhibition, stronger effect = higher value
Outline: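 Genetically defined yeast (DNA repair-deficient) exposed to compounds; growth inhibition determined relative to vehicle.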

[16] = NCI Yeast Anticancer Drug Screen. Data for the rad18 strain (AID 177); settings: S. cerevisiae rad18 mutant growth inhibition, stronger effect = higher value
Outline: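 Vehicle-treated cultures served as the baseline for scoring compound-induced growth inhibition in DNA-repair-mutant yeast.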

[17] = at 5.0 µM (retest, dose inferred, filed as 0.5)
[18] = at 50.0 µM (retest, dose inferred, filed as 5.0)

## CCCC(=O)Oc1ccc(/C=N/NC(N)=S)nc1
[1]; at 1.2 µM
  growth inhibition: 5%
[1]; at 3.7 µM
  growth inhibition: -9%
[1]; at 11.0 µM
  growth inhibition: -1%
[1]; at 33.0 µM
  growth inhibition: 8%
[1]; at 100.0 µM
  growth inhibition: 4%
[2]; at 1.2 µM
  growth inhibition: 1%
[2]; at 3.7 µM
  growth inhibition: -19%
[2]; at 11.0 µM
  growth inhibition: 1%
[2]; at 33.0 µM
  growth inhibition: -19%
[2]; at 100.0 µM
  growth inhibition: -24%
[3]; at 1.2 µM
  growth inhibition: -3%
[3]; at 3.7 µM
  growth inhibition: 7%
[3]; at 11.0 µM
  growth inhibition: 0%
[3]; at 33.0 µM
  growth inhibition: -11%
[3]; at 100.0 µM
  growth inhibition: -9%
[4]; at 1.2 µM
  growth inhibition: -1%
[4]; at 3.7 µM
  growth inhibition: -5%
[4]; at 11.0 µM
  growth inhibition: -2%
[4]; at 33.0 µM
  growth inhibition: -6%
[4]; at 100.0 µM
  growth inhibition: -14%
[5]; at 1.2 µM
  growth inhibition: -9%
[5]; at 3.7 µM
  growth inhibition: -16%
[5]; [17]
  growth inhibition: -3%
[5]; at 11.0 µM
  growth inhibition: -17%
[5]; at 33.0 µM
  growth inhibition: -7%
[5]; [18]
  growth inhibition: 14%
[5]; at 50.0 µM
  growth inhibition: 15%
[5]; at 100.0 µM
  growth inhibition: 4%
[6]; at 1.2 µM
  growth inhibition: -3%
[6]; at 3.7 µM
  growth inhibition: -2%
[6]; [17]
  growth inhibition: -2%
[6]; at 11.0 µM
  growth inhibition: -4%
[6]; at 33.0 µM
  growth inhibition: -2%
[6]; [18]
  growth inhibition: 89% (active)
[6]; at 50.0 µM
  growth inhibition: 75.2% (active)
[6]; at 100.0 µM
  growth inhibition: 42%
[7]; at 1.2 µM
  growth inhibition: 2%
[7]; at 3.7 µM
  growth inhibition: 2%
[7]; at 11.0 µM
  growth inhibition: -17%
[7]; at 33.0 µM
  growth inhibition: -19%
[7]; at 100.0 µM
  growth inhibition: -21%
[8]; [17]
  growth inhibition: -1%
[8]; [18]
  growth inhibition: 25%
[8]; at 50.0 µM
  growth inhibition: 28.4%
[9]; at 1.2 µM
  growth inhibition: -5%
[9]; at 3.7 µM
  growth inhibition: -7%
[9]; at 11.0 µM
  growth inhibition: -11%
[9]; at 33.0 µM
  growth inhibition: -6%
[9]; at 100.0 µM
  growth inhibition: -8%
[10]; [17]
  growth inhibition: -3%
[10]; [18]
  growth inhibition: 33%
[10]; at 50.0 µM
  growth inhibition: 11.3%
[11]; at 1.2 µM
  growth inhibition: -5%
[11]; at 3.7 µM
  growth inhibition: -6%
[11]; [17]
  growth inhibition: -4%
[11]; at 11.0 µM
  growth inhibition: -9%
[11]; at 33.0 µM
  growth inhibition: -20%
[11]; [18]
  growth inhibition: -14%
[11]; at 50.0 µM
  growth inhibition: 0.95%
[11]; at 100.0 µM
  growth inhibition: -21%
[12]; at 1.2 µM
  growth inhibition: -13%
[12]; at 3.7 µM
  growth inhibition: -5%
[12]; at 11.0 µM
  growth inhibition: -6%
[12]; at 33.0 µM
  growth inhibition: 6%
[12]; at 100.0 µM
  growth inhibition: 10%
[13]; at 1.2 µM
  growth inhibition: -9%
[13]; at 3.7 µM
  growth inhibition: -6%
[13]; at 11.0 µM
  growth inhibition: -8%
[13]; at 33.0 µM
  growth inhibition: -9%
[13]; at 100.0 µM
  growth inhibition: -14%
[14]; at 1.2 µM
  growth inhibition: -10%
[14]; at 3.7 µM
  growth inhibition: -5%
[14]; at 11.0 µM
  growth inhibition: -2%
[14]; at 33.0 µM
  growth inhibition: -9%
[14]; at 100.0 µM
  growth inhibition: -1%
[15]; [17]
  growth inhibition: -4%
[15]; [18]
  growth inhibition: 26%
[15]; at 50.0 µM
  growth inhibition: 19.1%
[16]; at 1.2 µM
  growth inhibition: -7%
[16]; at 3.7 µM
  growth inhibition: 2%
[16]; at 11.0 µM
  growth inhibition: -2%
[16]; at 33.0 µM
  growth inhibition: -8%
[16]; at 100.0 µM
  growth inhibition: -10%

## Cc1cccc2c1nc1ccc(Cl)cc1[n+]2C
[1]; at 1.2 µM
  growth inhibition: 0%
[1]; at 3.7 µM
  growth inhibition: 9%
[1]; at 11.0 µM
  growth inhibition: 79% (active)
[1]; at 33.0 µM
  growth inhibition: 98% (active)
[1]; at 100.0 µM
  growth inhibition: 97% (active)
[2]; at 1.2 µM
  growth inhibition: -1%
[2]; at 3.7 µM
  growth inhibition: 4%
[2]; at 11.0 µM
  growth inhibition: 41%
[2]; at 33.0 µM
  growth inhibition: 97% (active)
[2]; at 100.0 µM
  growth inhibition: 96% (active)
[3]; at 1.2 µM
  growth inhibition: -4%
[3]; at 3.7 µM
  growth inhibition: 4%
[3]; at 11.0 µM
  growth inhibition: 64%
[3]; at 33.0 µM
  growth inhibition: 93% (active)
[3]; at 100.0 µM
  growth inhibition: 95% (active)
[4]; at 1.2 µM
  growth inhibition: 0%
[4]; at 3.7 µM
  growth inhibition: 7%
[4]; at 11.0 µM
  growth inhibition: 59%
[4]; at 33.0 µM
  growth inhibition: 98% (active)
[4]; at 100.0 µM
  growth inhibition: 98% (active)
[5]; at 1.2 µM
  growth inhibition: 2%
[5]; at 3.7 µM
  growth inhibition: 9%
[5]; [17]
  growth inhibition: 11%
[5]; at 11.0 µM
  growth inhibition: 84% (active)
[5]; at 33.0 µM
  growth inhibition: 96% (active)
[5]; [18]
  growth inhibition: 96% (active)
[5]; at 50.0 µM
  growth inhibition: 98% (active)
[5]; at 100.0 µM
  growth inhibition: 97% (active)
[6]; at 1.2 µM
  growth inhibition: 1%
[6]; at 3.7 µM
  growth inhibition: 18%
[6]; [17]
  growth inhibition: 3%
[6]; at 11.0 µM
  growth inhibition: 85% (active)
[6]; at 33.0 µM
  growth inhibition: 96% (active)
[6]; [18]
  growth inhibition: 96% (active)
[6]; at 50.0 µM
  growth inhibition: 98.8% (active)
[6]; at 100.0 µM
  growth inhibition: 97% (active)
[7]; at 1.2 µM
  growth inhibition: 2%
[7]; at 3.7 µM
  growth inhibition: 8%
[7]; at 11.0 µM
  growth inhibition: 57%
[7]; at 33.0 µM
  growth inhibition: 97% (active)
[7]; at 100.0 µM
  growth inhibition: 97% (active)
[8]; [17]
  growth inhibition: 26%
[8]; [18]
  growth inhibition: 97% (active)
[8]; at 50.0 µM
  growth inhibition: 98.8% (active)
[9]; at 1.2 µM
  growth inhibition: -5%
[9]; at 3.7 µM
  growth inhibition: -4%
[9]; at 11.0 µM
  growth inhibition: 89% (active)
[9]; at 33.0 µM
  growth inhibition: 96% (active)
[9]; at 100.0 µM
  growth inhibition: 95% (active)
[10]; [17]
  growth inhibition: 4%
[10]; [18]
  growth inhibition: 95% (active)
[10]; at 50.0 µM
  growth inhibition: 96.5% (active)
[11]; at 1.2 µM
  growth inhibition: 0%
[11]; at 3.7 µM
  growth inhibition: 10%
[11]; [17]
  growth inhibition: 0%
[11]; at 11.0 µM
  growth inhibition: 82% (active)
[11]; at 33.0 µM
  growth inhibition: 95% (active)
[11]; [18]
  growth inhibition: 94% (active)
[11]; at 50.0 µM
  growth inhibition: 98% (active)
[11]; at 100.0 µM
  growth inhibition: 96% (active)
[12]; at 1.2 µM
  growth inhibition: -2%
[12]; at 3.7 µM
  growth inhibition: 2%
[12]; at 11.0 µM
  growth inhibition: 92% (active)
[12]; at 33.0 µM
  growth inhibition: 97% (active)
[12]; at 100.0 µM
  growth inhibition: 95% (active)
[13]; at 1.2 µM
  growth inhibition: -3%
[13]; at 3.7 µM
  growth inhibition: 7%
[13]; at 11.0 µM
  growth inhibition: 82% (active)
[13]; at 33.0 µM
  growth inhibition: 97% (active)
[13]; at 100.0 µM
  growth inhibition: 97% (active)
[14]; at 1.2 µM
  growth inhibition: 3%
[14]; at 3.7 µM
  growth inhibition: 13%
[14]; at 11.0 µM
  growth inhibition: 89% (active)
[14]; at 33.0 µM
  growth inhibition: 97% (active)
[14]; at 100.0 µM
  growth inhibition: 97% (active)
[15]; [17]
  growth inhibition: 25%
[15]; [18]
  growth inhibition: 95% (active)
[15]; at 50.0 µM
  growth inhibition: 98.3% (active)
[16]; at 1.2 µM
  growth inhibition: 25%
[16]; at 3.7 µM
  growth inhibition: 62%
[16]; at 11.0 µM
  growth inhibition: 91% (active)
[16]; at 33.0 µM
  growth inhibition: 97% (active)
[16]; at 100.0 µM
  growth inhibition: 96% (active)
